Measurements: PubChem BioAssay AID624330 (Southern Research Specialized Biocontainment Screening …, 2012)
The campaign covered roughly 340,000 compounds. About 2,100 (0.62%) were called active.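 Rule for the calls: active = first-screen hits whose inhibition reached a set limit at any dose in the follow-up dose series; inconclusive = inhibition above the set first-screen limit but never retested; inactive = the rest.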 The list is a sample of the results. Potency and affinity values are given separately.

The compounds below were run against Rac GTPase-activating protein 1 (Homo sapiens) (UniProt Q9H0H5) (assay: blockers of MgcRacGAP-driven Rac1 GTP hydrolysis – biochemical, ADP Hunter fluorescence, primary and confirmatory, confirmation (AID 624330;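 note: fluorescence reports GDP produced by GAP-driven GTP hydrolysis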)). Conditions: MgcRacGAP-stimulated Rac1 GTP hydrolysis, at 30 µM, hits give high values, GST-tagged Rac1 F28L mutant substrate.
Rac GTPase-activating protein 1 (Homo sapiens), sequence (Q9H0H5 whole entry, looked up): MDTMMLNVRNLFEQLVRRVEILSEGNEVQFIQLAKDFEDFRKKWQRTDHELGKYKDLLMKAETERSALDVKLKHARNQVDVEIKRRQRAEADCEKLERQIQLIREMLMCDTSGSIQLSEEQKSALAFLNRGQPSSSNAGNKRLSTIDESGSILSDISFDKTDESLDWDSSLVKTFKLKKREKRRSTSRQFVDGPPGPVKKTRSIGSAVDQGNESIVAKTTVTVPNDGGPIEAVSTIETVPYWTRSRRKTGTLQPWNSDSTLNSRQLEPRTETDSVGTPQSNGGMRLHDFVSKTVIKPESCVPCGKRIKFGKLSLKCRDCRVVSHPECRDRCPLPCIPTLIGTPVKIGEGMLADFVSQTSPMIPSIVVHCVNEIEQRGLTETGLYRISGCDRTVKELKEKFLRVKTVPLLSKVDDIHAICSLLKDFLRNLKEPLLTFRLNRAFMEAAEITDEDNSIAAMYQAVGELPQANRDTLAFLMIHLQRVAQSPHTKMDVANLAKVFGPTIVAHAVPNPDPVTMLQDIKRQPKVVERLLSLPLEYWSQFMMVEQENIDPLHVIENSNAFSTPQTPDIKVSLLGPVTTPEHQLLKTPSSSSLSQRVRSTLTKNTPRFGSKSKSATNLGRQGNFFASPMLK

inhibition, inactive:
Cc1ccc(C)c(OCCC(=O)OCC(=O)Nc2cc(S(=O)(=O)N3CCCCC3)ccc2C)c1 0.95%, CC1CCN(C(=O)c2ccc(NS(=O)(=O)c3ccc4[nH]c(=O)[nH]c4c3)cc2)CC1 8.71%, CN(CC(=O)O/N=C(\N)c1ccc([N+](=O)[O-])cc1)S(=O)(=O)c1ccccc1 -3.85%, O=C(/C=C/C(Cl)(Cl)Cl)Nc1ccc(Cl)cc1 9.68%, CC1=NN(c2ccccc2)C(=O)C1C=Nc1ccccc1O (centres undefined) 14.8%, CC1=NN(c2ccccc2)C(=O)C1C(=O)c1ccccc1 (centres undefined) 12.2%, O=C(NC1(C(F)(F)F)C(=O)Nc2c1c(=O)[nH]c(=O)n2Cc1ccccc1)c1ccco1 (centres undefined) 6.82%, c1ccc(-c2ccccc2OCCCN2CCOCC2)cc1 27.2%, CCN1CCN(CCOc2ccccc2-c2ccccc2)CC1 7.05%, c1ccc(-c2ccccc2OCCOCCN2CCNCC2)cc1 31.8%, OCCCN1CCN(CCCOc2ccccc2-c2ccccc2)CC1 5.09%, c1ccc(-c2ccccc2OCCOCCN2CCCCC2)cc1 17.9%, OCCN1CCN(CCOc2ccccc2-c2ccccc2)CC1 -0.13%, CC1CN(CCOc2ccccc2-c2ccccc2)CC(C)O1 (centres undefined) 18%, CCOc1ccccc1OCCOCCN1CC(C)OC(C)C1 (centres undefined) 17.3%, Cc1ccc(C(=O)COC(=O)c2cnccn2)cc1 -2.3%, O=C(C1CCCN(S(=O)(=O)c2ccc(Cl)cc2)C1)N(Cc1cccs1)C1CC1 (centres undefined) 6.33%, CCn1c(SCC(=O)Nc2cc(C)on2)nnc1-c1ccc(OC)cc1 -3.69%, OC(CNCc1cccs1)c1ccccc1 (centres undefined) 8.64%, COc1cccc(CN2CCN(S(=O)(=O)c3ccc(Cl)s3)CC2)c1 -1.96%, CCOc1ccc(/C=N/n2cc(-c3ccccc3)[nH]c2=S)cc1 7.02%, CCOC(=O)C1(C(=O)OCC)NC(=O)CC1CC(C)C (centres undefined) 0.34%, COc1ccc(NC(=S)NCCc2ccc(F)cc2)c(OC)c1 5.59%, C/C=C/c1ccc(OCCCCOc2ccc(OC)cc2)c(OC)c1 8.38%, CC1CN(CN2C(=O)c3ccccc3C2=O)CC(C)O1 (centres undefined) -0.88%, C/C=C/c1ccc(OCCCCN2CCC(C)CC2)c(OC)c1 17.4%, Fc1ccccc1OCCCCN1CCCCC1 24.8%, Cc1ccccc1OCCCCCn1ccnc1 2.87%, Clc1ccccc1OCCCCn1ccnc1 -1.42%, CC1CN(C(=O)CCCN2C(=O)c3ccccc3C2=O)CC(C)O1 (centres undefined) -0.39%, Fc1ccccc1OCCCCCN1CCCC1 10.2%, CCn1c2ccccc2c2cc(NC(=O)COC(=O)c3cc(S(N)(=O)=O)c(Cl)cc3Cl)ccc21 11.3%, O=C(Nc1nnc(C2CC2)s1)C1Cc2ccccc2CN1C(=O)c1ccco1 (centres undefined) 6.66%, c1cn(CCCNc2ncnc3nc[nH]c23)cn1 8.22%, CCCNC(=O)CNC(=S)N(Cc1ccccc1F)C1CCCCC1 8.76%, CCCN(CC(=O)Nc1ccc(F)c(F)c1F)C(=O)Cn1c(=O)cnc2ccccc21 5.6%, O=C(OCC(=O)N1CCc2ccccc2C1)c1c(F)cccc1Cl 4.76%, O=C1CN(C(=O)COC(=O)c2ccc(N3CCCCCC3)c([N+](=O)[O-])c2)c2ccccc2N1 13.5%, COc1ccc(NC(=O)CN(C)C(=O)Cn2c(=O)oc3ccccc32)cc1 3.28%, CCOc1cc(/C=C2\CCCC(C(=O)C(F)(F)F)=C2O)ccc1O 25.9%, COc1ccc(/C=C2\CN(Cc3ccccc3)C/C(=C\c3ccc(OC)c(O)c3)C2=O)cc1O 7.6%, CCOc1cc(/C=C2\CCn3c2nc2cc(Cl)ccc2c3=O)ccc1O 15.1%, COc1ccc(/C=C2\CC/C(=C\c3ccc(OC)c(OC)c3)C2=O)cc1OC 4.49%, COc1cc(/C=C2/CC/C(=C/c3ccc(O)c(OC)c3)C2=O)ccc1O 22%, CCOc1cc(/C=C2/C(=O)ON=C2C)ccc1O 21.6%, COc1cc(/C=C2/C(=O)CNC2=O)ccc1O 28.6%, CCN1C/C(=C/c2ccc(OC)c(O)c2)C(=O)/C(=C/c2ccc(OC)c(O)c2)C1 8.1%, O=C(CSc1nnc(NC(=O)c2ccccc2F)s1)NC1CC1 2.69%, NNC(=O)c1ncoc1-c1ccc(Cl)cc1 5.93%, C=CCN1CC2CC3(COc4cc(C)cc(C)c4)C=CC2(O3)C1=O (centres undefined) 14.1%, Cc1ccc(C(=O)OCC(=O)Nc2ccc(F)c(Cl)c2)o1 5.92%, COc1ccc(CNC(=O)C[C@H]2C[C@H](C(=O)N3CCOCC3)[C@@]3(C)c4[nH]c5cc(-c6ccco6)ccc5c4CCN3C2=O)cc1OC 15.1%, O=C(C=Cc1ccccn1)c1ccccc1 3.53%, CCO[C@@H]1OC(C(=O)N2CCOCC2)=C[C@H](c2ccc(Br)cc2)[C@H]1CCCO 9.4%, CC(C)CCNC(=O)C(c1ccncc1)N(C(=O)Cn1nnc(-c2ccc(F)cc2)n1)c1ccccc1F (centres undefined) 2.28%, CSc1ccccc1NC(=O)CSc1n[nH]c(C)c1[N+](=O)[O-] 8.49%, Nc1nonc1-n1nnc(C(=O)N/N=C/c2ccc(OCc3ccccc3F)cc2)c1CN1CCCCC1 -2.32%, COc1cc(/C=C2/C(=O)N(C)C(=S)N2C)ccc1OCc1cccc(F)c1 8.12%, CN1C(=O)/C(=C/c2ccc(O)c([N+](=O)[O-])c2)N(C)C1=S 12.6%, CCc1cc(=O)oc2c(C)c(OCC(=O)NCCCn3ccnc3)ccc12 5.6%, O=C(C[C@@H]1C[C@@H]2c3cc(NS(=O)(=O)c4ccc(F)cc4)ccc3O[C@@H]2[C@@H](CO)O1)NC1CCCCC1 7.42%, O=C(NCc1cccs1)c1nc2ncccn2n1 10.9%, CSc1cccc(NC(=S)N(CCC(C)C)C2CCN(C(C)C)CC2)c1 1.15%, COc1ccccc1-c1ccc(Nc2ccc(C(=O)N3CCOCC3)cc2)nn1 2.87%, CC(=O)c1ccc(Nc2ccc(-c3ccccc3C)nn2)cc1 2.32%, O=C(NCc1ccncc1)C(=O)N/N=C/c1cccnc1 -4.63%, Cc1ccc(O)c(CN(C)Cc2cc(C)ccc2O)c1 -9.02%, O=P(Cc1ccccc1O)(c1ccccc1)c1ccccc1 3.4%, COc1ccc(S(=O)(=O)NC(C)C(=O)Nc2cccc(C(C)=O)c2)cc1 (centres undefined) 8.82%, CCc1cc2c(=O)c(-c3nc4ccccc4n3C)c(C)oc2c(CN(CC)CC)c1O 8.27%, CCN(CC)CCn1c2ccccc2c2nc3ccccc3nc21 11.3%, O=C(c1cccnc1)N1CCN(S(=O)(=O)c2ccc(S(=O)(=O)N3CCCC3)cc2)CC1 2.14%, CCc1ccc(N(CC(=O)Nc2ccc(OC)cc2OC)S(C)(=O)=O)cc1 6.83%, Cc1cc(N2C(=O)C3C4CCC(C4)C3C2=O)no1 (centres undefined) -3.98%, O=C(CCCc1cccs1)N1CCN(S(=O)(=O)c2ccccc2Br)CC1 8.03%, CC(=O)NC(NC(=S)Nc1ccc(N=Nc2ccccc2)cc1)C(Cl)(Cl)Cl (centres undefined) 7.33%, COC(=O)C1CC(=O)N(c2ccc(C)cc2)C1 (centres undefined) 1.9%, COc1ccc(N2CC(C(=O)OCC(=O)c3ccc(C)cc3)CC2=O)cc1 (centres undefined) -1.09%, COc1cccc(N2CC(NC(=O)c3ccc4ccccc4c3)CC2=O)c1 (centres undefined) 6.5%, COC(=O)c1ccc(OC(=O)C2CC(=O)N(c3cccc(C)c3)C2)cc1 (centres undefined) -2.41%, O=C(COC(=O)c1ccccc1Cl)NCc1ccco1 6.58%, CC(C)=CCN1CCN(CCCn2cccn2)CC1CCO (centres undefined) 0.56%, CC(=O)Nc1ccc(S(=O)(=O)Nc2nccc(/C=C/c3ccc(Cl)cc3)n2)cc1 -0.65%, COCC1CCN(C(=O)c2cc(COc3ccc(OC)cc3Cl)on2)C1 (centres undefined) 10.9%, COC(=O)C1(Cc2ccc(O)cc2)OC(=O)C(O)=C1c1ccc(O)cc1 (centres undefined) 16.3%, CC(=O)Nc1ccc(S(=O)(=O)c2ccc(C)cc2)cc1 10.7%, Cc1ccc(S(=O)(=O)c2ccc(C)cc2)cc1 5.53%, COc1cc(C(=O)NCCC(=O)N2CCC3(CC2)NCCc2[nH]cnc23)cc(OC)c1OC 1.24%, CCC1CCCCN1C(=S)NC(=O)c1ccc(F)c(S(=O)(=O)N2CCOCC2)c1 (centres undefined) 0.38%, Oc1ccc(/C(Cc2ccccn2)=N\Nc2ccccc2)c(O)c1 13.1%, Cc1nc(CC(=O)c2ccc(O)cc2O)cs1 -0.73%, O=C(Cc1cscn1)c1ccc(O)cc1O 0.47%, Cc1nc(C/C(=N\Nc2ccccc2)c2ccc(O)cc2O)cs1 10.9%, C#CCOCCOCCOCCNc1nc(N2CCN(C(=O)CCCCCCCCCCNC(=O)[C@@H](CCC(=O)O)n3cc(CCCCCN)nn3)CC2)nc(N2CCN(C(=O)CCCCCCCCCCNC(=O)[C@@H](CCC(=O)O)n3cc(CCCCCN)nn3)CC2)n1 0.63%
